MITF TRPM1 HTS: increases MITF-driven TRPM1 promoter luciferase signal; SK-MEL-5 TRPM1-promoter luciferase, 24 h; % of positive control, neutral wells = 0; activation, % at 12.5 µM; 0.75% of 300,000 active;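 active = mean activation of at least 80% with every replicate also reaching 80%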
esBAF inh: blocks esBAF chromatin remodeling in mouse ES cells; Bmi1-luciferase knock-in reporter, 24 h; 100% = twice the neutral-well signal; reporter increase, % at 12.5 µM; 2% of 350,000 active; AID 602393; in the data active = activation above about 40%;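 also: a rise in the Bmi1 reporter signal indicates esBAF inhibition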
Statin myotox sup: suppressors of simvastatin-induced myotoxicity in C2C12 myotubes | ATP luminescence, 48 h; scaled: DMSO 0, geranylgeraniol control 100 | rescue of ATP level, % at 7.49 µM | 0.78% of 330,000 active | AID 602340;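 active = mean ATP rescue above about 67%, or every replicate alone reaching that limit, limit read from the data, passing the limit was not always enough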;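 also: myotubes were challenged with 10 µM simvastatin during compound exposure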
Wnt bcat act: activators of Wnt/beta-catenin signaling | Wnt/beta-catenin reporter cell assay, activator, plate reader | activation, % at 9.35 µM | 1.2% of 300,000 active; in the data active = activation above about 30%, passing the limit was not always enough
A number is an active result; - = inactive; ? = inconclusive; . = no result shown. Only some compounds are listed: those with a hit (about 3% of all), similar ones and a draw of the others.

SMILES	MITF TRPM1 HTS	esBAF inh	Statin myotox sup	Wnt bcat act
Cc1onc(-c2ccccc2)c1C(=O)Nc1nc(-c2cc(F)ccc2F)cs1	?	-	-	-
Nc1c(-c2ccccc2)cnc2cc(-c3ccccc3)nn12	-	.	.	55.7
CC(C)(C)n1nnnc1C(c1cccnc1)N(Cc1ccccc1)Cc1cccs1 (stereo unspecified)	-	-	-	-
O=C(Nc1ccc2c(c1)CCC2)c1cccs1	-	.	.	55
C/C=C/c1ccc2c(c1)O[C@H](CN(C)C(=O)c1cccc(F)c1)[C@H](C)CN([C@H](C)CO)S2(=O)=O	.	-	-	.
CCC(=O)Nc1ccc2c(c1)C(=O)N(C)C[C@@H](OC)[C@@H](C)CN(C(=O)C1CC1)[C@@H](C)CO2	.	-	-	.
O=C(C[C@H]1C[C@@H]2c3cc(NS(=O)(=O)c4ccccc4)ccc3O[C@@H]2[C@@H](CO)O1)NC1CCCC1	.	-	-	.
CCC(=O)Nc1ccc(OCc2nc3ccccc3s2)cc1	-	.	.	41
Cc1ccc(C(=O)OC(C)C(=O)Nc2ccc3c(c2)OCO3)c(O)c1 (stereo unspecified)	-	50	-	-
O=C(CN1CCN(c2ccccn2)CC1)Nc1ccc(F)cc1	-	-	115.7	-
CCCNC(=O)N[C@@H]1C=C[C@@H](CC(=O)NCCc2ccccc2)O[C@H]1CO	.	-	-	.
CCN(CC)S(=O)(=O)c1cc(C(=O)Nc2ccc(Cl)cn2)ccc1C	104.8	-	-	.
O=[N+]([O-])c1ccc(-c2cn3ccccc3n2)cc1	.	.	.	35
COc1ccc(N/C=C\C(=O)c2ccc3ccccc3c2)cc1	.	43	-	-
Cc1ccccc1-c1nc(-c2ccc(NC(=O)c3cccs3)cc2)no1	-	51	.	-
COCCn1c(COc2ccc(C)cc2)nc2ccccc21	-	64	-	-
Fc1ccc(OCc2nnc(-c3ccccc3Br)o2)c(Cl)c1	?	67	-	-
COc1ccccc1NC(=O)N[C@H]1C=C[C@@H](CC(=O)N2CCC(Cc3ccccc3)CC2)O[C@H]1CO	.	-	-	.
CCc1ccc(NC(=S)N2CCCC2)cc1	-	49	-	-
CCN(CC)C(=O)COc1ccc(-c2ccccc2)cc1	-	50.1	-	.
C[C@@H]1CN([C@@H](C)CO)C(=O)Cc2cc(NC(=O)Nc3ccc(F)cc3)ccc2O[C@H]1CN(C)S(=O)(=O)c1cccs1	.	-	-	.
C[C@H](CO)N1C[C@H](C)[C@@H](CN(C)C(=O)CN(C)C)Oc2ncc(-c3ccc(C(=O)N(C)C)cc3)cc2C1=O	.	-	-	.
CCc1ccc2[nH]c(=O)c(CN(Cc3ccccc3OC)Cc3nnnn3Cc3ccco3)cc2c1	-	-	99.6	.
C[C@@H]1CN([C@H](C)CO)C(=O)c2cc(NC(=O)c3ccncc3)ccc2O[C@@H]1CN(C)C(=O)Nc1ccc2c(c1)OCO2	.	-	-	.
O=C(Nc1nc(-c2ccc3c(c2)OCCO3)cs1)c1ccco1	-	-	-	?
SMILES	MITF TRPM1 HTS	esBAF inh	Statin myotox sup	Wnt bcat act
Fc1ccc(OCc2nc3ccccc3s2)cc1	-	.	.	59
COc1ccccc1N1CCN(/N=C/c2cccc(OC)c2O)CC1	-	.	.	43.9
CCN(CC)C(=O)Nc1cnc2ccccc2c1	-	-	-	.
C[C@@H]1CN([C@H](C)CO)C(=O)Cc2cc(NC(=O)CCC(F)(F)F)ccc2O[C@@H]1CN(C)Cc1ccc(-c2ccccc2)cc1	.	-	-	.
Nc1ccc(C(=O)N/N=C/c2ccccc2)cc1	84.3	.	.	-
CC1=C(C(=O)OCc2ccccc2)C(c2ccc(Br)cc2)NC(=O)N1CCCC(=O)O (stereo unspecified)	.	.	.	-
COC(=O)C[C@H]1CC[C@@H](NS(=O)(=O)c2ccc(OC)cc2)[C@H](CO)O1	.	-	-	.
Cc1noc(C)c1S(=O)(=O)Nc1ccc2c(c1)CC(=O)N([C@@H](C)CO)C[C@H](C)[C@@H](CN(C)Cc1ccc(C(=O)O)cc1)O2	.	-	-	.
COc1cc(C(=O)OCCN2CCOCC2)ccc1O	-	-	108.5	.

Source: PubChem (Broad Institute)
